Outcome and AC50 data for 27 compounds are collected here from PubChem BioAssay (EPA / NIEHS).

Active and inactive are the calls of the source. Rule for the calls: active = hit-call score of the fitted dose curve at least 0.9, where 1 is the maximum; inactive = score below 0.9.

The nature of test [1]: ATG_CRE_CIS: Attagene CIS-FACTORIAL HepG2 Assay for human cAMP Responsive Element (CRE) binding protein 3 (AID 2282926). Conditions: HepG2 CRE cis-reporter, Attagene multiplexed mRNA; actives raise or lower the signal. The gist of the method:
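Induced reporter mRNA from a CRE cis element, measured in HepG2 among many multiplexed units at 24 h. Detection used RT-PCR plus capillary electrophoresis of fluorescent fragments; DMSO served as negative control.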

Test [2] concerns the target CCAAT/enhancer-binding protein beta (Homo sapiens) (UniProt P17676). As to the kind of experiment: ATG_C_EBP_CIS: Attagene CIS-FACTORIAL HepG2 Assay for human CCAAT/Enhancer Binding Protein (C/EBP) beta (AID 2282927). Conditions: HepG2 Attagene cis-factorial transcription factor reporter; actives raise or lower the signal. The gist of the method:
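HepG2 transiently transfected with multiplexed reporter units under cis-regulatory promoters reporting endogenous C/EBPb activity. After 24 h exposure, reporter mRNA assayed by RT-PCR, fluorescent labelling, HpaI digestion and capillary electrophoresis; bidirectional fitting versus DMSO.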

A short description of test [3]: ATG_CMV_CIS: Attagene CIS-FACTORIAL HepG2 Assay for human CMV (Internal Marker) (AID 2282928).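 Note: endpoint acts as a background internal control marker rather than a target.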 Conditions: HepG2 CMV promoter reporter, transcription factor profiling; actives raise or lower the signal. The gist of the method: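 Fluorescence intensity of RT-PCR-derived reporter fragments, resolved by capillary electrophoresis, gives the signal. HepG2 liver cells bearing transfected cis-element reporters were treated 24 h; activity in either direction was fit relative to DMSO-treated controls.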

Test [4] can be described thus: ATG_DR4_LXR_CIS: Attagene CIS-FACTORIAL HepG2 Assay for human Liver X Receptor (LXR), DR4 submotif (AID 2282929). The conditions noted are these: HepG2 Attagene DR4 cis-reporter, mRNA transcription; actives raise or lower the signal. The gist of the method: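 Fluorescence intensity of labelled reporter cDNA fragments, separated by capillary electrophoresis, gives the signal. HepG2 cells bearing cis-regulated reporter constructs were treated 24 h; activity fitted bidirectionally relative to DMSO negative control.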

The target of test [5] is Aryl hydrocarbon receptor (Homo sapiens) (UniProt P35869). Briefly: ATG_Ahr_CIS: Attagene CIS-FACTORIAL HepG2 Assay for human Aryl Hydrocarbon Receptor (Ahr) (AID 2282930). The conditions noted are these: HepG2 AhR cis-factorial reporter transcription; actives raise or lower the signal. The gist of the method:
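HepG2 cells transiently transfected with cis-element-driven multiplexed reporter units; endogenous AhR activity read as reporter mRNA 24 h after dosing, via RT-PCR, 6-FAM labelling, HpaI digestion and capillary electrophoresis. Bidirectional fit relative to DMSO.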

Test [6] in a line: ATG_AP_1_CIS: Attagene CIS-FACTORIAL HepG2 Assay for human Activator Protein 1 (AP-1) (AID 2282931). The conditions noted are these: HepG2 Attagene cis-factorial AP-1 reporter mRNA; actives raise or lower the signal. The method in brief:
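Multiplexed HepG2 reporter assay, 24 h dosing. mRNA induction detected by RT-PCR plus capillary electrophoresis. Activity fitted in both directions against DMSO.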

Test [7] can be described thus: ATG_AP_2_CIS: Attagene CIS-FACTORIAL HepG2 Assay for human Activator Protein 2 (AP-2) (AID 2282932). The conditions noted are these: HepG2 AP-2 cis-reporter, Attagene transcription factor profiling; actives raise or lower the signal. The method in brief: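 Read-out: fluorescent reporter mRNA via RT-PCR and capillary electrophoresis, 24 h post-dose in transiently transfected HepG2. Endogenous factors drive cis-promoter reporters; gain or loss of signal fitted bidirectionally against DMSO.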

The target in test [8] is Transcription factor E2F1 (Homo sapiens) (UniProt Q01094). As to the kind of experiment: ATG_E2F_CIS: Attagene CIS-FACTORIAL HepG2 Assay for human E2F Transcription Factor 1 (AID 2282935). Conditions: HepG2 Attagene cis-reporter, E2F reporter RNA transcripts; actives raise or lower the signal. The gist of the method: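 Transient MRTU transfection of HepG2; 24 h compound exposure; RNA → oligo(dT) RT → PCR → FAM label → HpaI cut → CE fluorescence. Gain/loss of signal fit against DMSO.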
Chain of Transcription factor E2F1 (Homo sapiens) (Q01094 whole entry, looked up): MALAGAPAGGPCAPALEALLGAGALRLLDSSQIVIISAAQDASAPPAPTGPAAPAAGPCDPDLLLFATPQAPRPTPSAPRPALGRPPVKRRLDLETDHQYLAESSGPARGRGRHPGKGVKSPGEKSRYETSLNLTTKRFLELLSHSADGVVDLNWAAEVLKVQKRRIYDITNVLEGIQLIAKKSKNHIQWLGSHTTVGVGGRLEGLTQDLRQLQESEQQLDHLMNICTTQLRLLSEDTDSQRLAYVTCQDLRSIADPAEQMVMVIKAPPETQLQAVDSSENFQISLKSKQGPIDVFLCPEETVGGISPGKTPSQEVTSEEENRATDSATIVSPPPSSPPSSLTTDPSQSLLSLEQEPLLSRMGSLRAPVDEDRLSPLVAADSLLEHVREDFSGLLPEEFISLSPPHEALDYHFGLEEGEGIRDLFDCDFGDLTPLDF

The target in test [9] is Retinoic acid receptor alpha (Homo sapiens) (UniProt P10276). As to the kind of experiment: ATG_DR5_RAR_CIS: Attagene CIS-FACTORIAL HepG2 Assay for human Retinoic Acid Receptor Alpha (RARE), DR5 submotif (AID 2282934). Conditions: HepG2 Attagene cis-factorial RARE DR5 reporter, mRNA; actives raise or lower the signal. The gist of the method:
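HepG2 cells transiently transfected with multiplexed reporter units; DR5 cis-element drives reporter through endogenous transcription factors. After 24 h dosing, reporter mRNA quantified by RT-PCR, fluorescent labeling, HpaI digestion and capillary electrophoresis; bidirectional fitting versus DMSO.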

The nature of test [10]: ATG_BRE_CIS: Attagene CIS-FACTORIAL HepG2 Assay for human Bone Morphogenetic Protein (BMP) Response Element (BRE) (AID 2282933). Conditions: HepG2 BMP response element reporter, Attagene transcription factor profiling; actives raise or lower the signal. The method in brief:
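A HepG2 multiplex reporter system measured inducible reporter mRNA 24 h post-dosing. Detection: RT-PCR, 6-FAM primer extension, HpaI digestion, capillary electrophoresis. Activity fitted bidirectionally relative to DMSO.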

Chain of Aryl hydrocarbon receptor (Homo sapiens) (P35869 whole entry, looked up): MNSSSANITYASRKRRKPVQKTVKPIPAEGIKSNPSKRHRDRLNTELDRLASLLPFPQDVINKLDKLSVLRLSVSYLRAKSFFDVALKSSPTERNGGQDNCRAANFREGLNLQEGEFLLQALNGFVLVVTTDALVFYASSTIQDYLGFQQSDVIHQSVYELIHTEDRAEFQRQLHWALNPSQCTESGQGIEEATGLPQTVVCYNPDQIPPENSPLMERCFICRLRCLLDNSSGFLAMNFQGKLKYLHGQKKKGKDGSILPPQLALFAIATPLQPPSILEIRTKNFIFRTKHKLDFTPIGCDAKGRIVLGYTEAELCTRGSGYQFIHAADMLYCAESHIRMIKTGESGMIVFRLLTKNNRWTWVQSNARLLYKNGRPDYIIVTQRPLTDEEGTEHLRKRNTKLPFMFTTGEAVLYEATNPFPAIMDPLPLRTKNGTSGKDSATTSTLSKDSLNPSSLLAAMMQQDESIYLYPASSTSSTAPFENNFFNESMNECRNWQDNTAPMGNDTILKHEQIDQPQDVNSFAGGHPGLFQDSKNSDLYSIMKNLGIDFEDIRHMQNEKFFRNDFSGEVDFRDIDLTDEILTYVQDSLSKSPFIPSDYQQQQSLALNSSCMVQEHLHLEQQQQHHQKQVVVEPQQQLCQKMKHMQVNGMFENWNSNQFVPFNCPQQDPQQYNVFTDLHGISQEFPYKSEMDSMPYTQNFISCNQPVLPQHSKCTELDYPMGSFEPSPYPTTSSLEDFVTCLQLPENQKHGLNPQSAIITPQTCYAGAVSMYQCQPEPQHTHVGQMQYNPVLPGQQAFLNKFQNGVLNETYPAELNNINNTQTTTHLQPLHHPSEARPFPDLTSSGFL
Chain of CCAAT/enhancer-binding protein beta (Homo sapiens) (P17676 whole entry, looked up): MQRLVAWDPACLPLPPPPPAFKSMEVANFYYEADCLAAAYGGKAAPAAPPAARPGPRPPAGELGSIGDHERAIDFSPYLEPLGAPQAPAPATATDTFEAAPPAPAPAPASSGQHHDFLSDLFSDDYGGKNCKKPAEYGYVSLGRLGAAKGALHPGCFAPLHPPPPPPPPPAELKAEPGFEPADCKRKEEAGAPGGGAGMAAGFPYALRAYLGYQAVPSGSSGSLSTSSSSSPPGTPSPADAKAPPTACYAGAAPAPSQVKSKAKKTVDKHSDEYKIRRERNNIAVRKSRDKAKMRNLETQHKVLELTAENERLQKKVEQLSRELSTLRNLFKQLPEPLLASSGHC
Chain of Retinoic acid receptor alpha (Homo sapiens) (P10276 whole entry, looked up): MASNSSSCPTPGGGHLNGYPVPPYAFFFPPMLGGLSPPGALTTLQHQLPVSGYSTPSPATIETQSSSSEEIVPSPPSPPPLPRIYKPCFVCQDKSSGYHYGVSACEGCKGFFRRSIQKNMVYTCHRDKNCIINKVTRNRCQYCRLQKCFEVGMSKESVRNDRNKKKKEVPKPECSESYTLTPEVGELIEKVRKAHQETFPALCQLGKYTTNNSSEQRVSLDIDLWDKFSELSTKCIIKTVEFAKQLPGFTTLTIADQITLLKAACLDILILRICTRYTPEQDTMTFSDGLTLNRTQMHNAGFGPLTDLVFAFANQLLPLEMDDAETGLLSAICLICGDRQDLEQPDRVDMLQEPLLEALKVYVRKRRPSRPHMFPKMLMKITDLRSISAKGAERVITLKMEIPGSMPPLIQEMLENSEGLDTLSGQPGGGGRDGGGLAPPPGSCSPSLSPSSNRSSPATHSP

In the case of `CCOc1ccccc1OCC`, the result in test [1], in test [2], in test [3], in test [4], in [5] and in [6] was inactive. Besides, the call in [7] and in test [8] was inactive.
Turning to `CCCCCCCCCCCCCCCC(=O)O`, the outcome in test [1], in test [2], in [3], in test [4], in test [5] and in [6] was inactive. Also, the result in test [7], in [9] and in [8] was inactive.
Take `COC(=O)c1ccc(C)cc1`: the compound was called inactive in test [1], in test [2], in test [3], in [4], in test [5] and in test [6]. Besides, the compound was classed as inactive in test [7], in test [10] and in test [8].
With `CN(C)CCCN`, the compound was classed as inactive in test [1], in [2], in test [3], in test [4], in test [5] and in test [6]. Also, the result in test [7], in test [10] and in test [8] was inactive.
`CC1CCC2CC1C2(C)C` (centres undefined): the compound was called inactive in test [1], in test [2], in test [3], in test [4], in test [5] and in [6]. The outcome in test [7], in [10] and in [8] was inactive.
As to `O=C1O[C@@H]2[C@@H](O)[C@H](O)O[C@@H]2[C@H]1O`, the compound was classed as inactive in test [1], in [2], in test [3], in [4], in test [5] and in test [6]. Also, the result in [7], in test [10] and in test [8] was inactive.
On to `ClCCCl`, for which the result in [1], in test [2], in [3], in test [4], in test [5] and in test [6] was inactive. Further, the result in test [7], in test [10] and in test [8] was inactive.
Consider `CC(=O)[O][Al][O]C(C)=O`, for which the result in test [1], in [2], in test [3], in test [4], in [5] and in test [6] was inactive. Also, the result in [7], in [10] and in test [8] was inactive.
Regarding `CC(=O)OCCOC(C)=O`, the compound was classed as inactive in test [1], in test [2], in [3], in test [4], in test [5] and in [6]. The outcome in test [7], in [10] and in test [8] was inactive.
Turning to `CC(C)C1CCC(O)CC1` (centres undefined), the call in test [1], in test [2], in test [3], in [4], in test [5] and in [6] was inactive. Moreover, the outcome in test [7] and in test [8] was inactive.
With `CN1[C@@H]2CC(OC(=O)[C@H](CO)c3ccccc3)C[C@H]1[C@@H]1O[C@@H]12` (some centres undefined), the call in test [1], in test [2], in test [3], in test [4], in [5] and in test [6] was inactive. Besides, the compound was called inactive in [7] and in test [8].
In the case of `COc1cc(C=O)ccc1OC(=O)C(C)C`, the compound was called inactive in [1], in test [2], in test [3], in [4], in [5] and in [6]. For the same compound, the compound was called inactive in test [7], in test [9] and in test [8].
`C=CCOc1nc(OCC=C)nc(OCC=C)n1`: the compound was called inactive in test [1], in test [2], in [4], in test [5], in test [6] and in [7]. Moreover, the outcome in test [10] and in test [8] was inactive. In test [3], the AC50 (as a rule, the concentration giving half of the maximal activity seen) was 42.9 µM (active).
Consider `NNc1nc(-c2ccc(N)cc2)cs1`, for which the result in test [1], in test [2], in [3], in [4], in test [5] and in [6] was inactive. The call in test [7] and in test [8] was inactive.
With `CC(C)OP(=O)(CP(=O)(OC(C)C)OC(C)C)OC(C)C`, the result in test [1], in test [2], in test [3], in test [4], in test [5] and in test [6] was inactive. Besides, the outcome in [7], in [10] and in test [8] was inactive.
On to `CC(=O)OCCC(C)CC(C)(C)C` (centres undefined), for which the compound was classed as inactive in [1], in test [2], in [3], in test [4], in test [5] and in [6]. Besides, the compound was classed as inactive in test [7], in test [10] and in [8].
`Nc1cccc(S(=O)(=O)c2cccc(N)c2)c1`: the compound was classed as inactive in test [1], in test [2], in test [3], in [4], in test [5] and in [6]. The compound was called inactive in test [7], in test [10] and in test [8].
As for `CC1(CO)CN(c2ccccc2)NC1=O` (centres undefined), the result in test [1], in test [2], in [3], in test [4], in test [6] and in test [7] was inactive. Moreover, the compound was classed as inactive in [9] and in test [8]. In addition, the AC50 in test [5] was 9.8 µM (active).
With `Clc1ccc2c(c1)C(N1CCNCC1)=Nc1ccccc1O2`, the result in test [1], in [3], in [4], in test [6], in test [7] and in [10] was inactive. In addition, in [8], the result was inactive. Also, the AC50 in [2] was 51 µM (active); in test [5], 41.1 µM (active).
Turning to `C=CC(C)(CCC=C(C)C)OC=O` (centres undefined), the outcome in test [1], in [2], in test [3], in test [4], in test [5] and in test [6] was inactive. Besides, the compound was called inactive in test [7], in [10] and in test [8].
For the compound `CC(=O)C(C)=O`, the call in test [1], in [2], in test [4], in [5], in test [6] and in test [7] was inactive. Also, the compound was called inactive in test [10] and in test [8]. Also, the AC50 in [3] was 40.6 µM (active).
Consider `Cc1c(N(C)C)c(=O)n(-c2ccccc2)n1C`, for which the outcome in [1], in [2], in [3], in test [4], in test [6] and in test [7] was inactive. The compound was classed as inactive in [10] and in test [8]. In test [5], the AC50 was 64.9 µM (active).
Consider `O=c1oc(=O)c2cc3c(=O)oc(=O)c3cc12`, for which the result in [1], in [2], in test [3], in [4], in test [5] and in test [6] was inactive. Further, the compound was called inactive in test [7], in [9] and in test [8].
As to `CCc1c(C)cc(N)c(CC)c1N`, the compound was called inactive in [1], in test [2], in test [3], in test [4], in [6] and in test [7]. The outcome in test [10] and in test [8] was inactive. Moreover, in [5], the AC50 is 79.3 µM (active).
Consider `C=C(C)C1CCC(C)CC1O` (centres undefined), for which the compound was called inactive in test [1], in [2], in [3], in [4], in [5] and in test [6]. Also, the outcome in test [7], in test [10] and in [8] was inactive.
Regarding `[Ca+2]`, the compound was classed as inactive in test [1], in [2], in test [3], in test [4], in [5] and in test [6]. The result in test [7], in test [9] and in test [8] was inactive.
As to `CC1=CC(=O)NS(=O)(=O)O1`, the call in [1], in test [2], in test [3], in [4], in [5] and in test [6] was inactive. The compound was classed as inactive in test [7], in test [10] and in test [8].
